target: IFI44L; experiment: pooled miR-30 sensor sort-seq; sequence = guide strand; details: shRNA
Note: reference of the scale not given here.

| Sequence | sensor-assay potency score (higher = more potent) |
| --- | --- |
| TTTATGGACATTCATGACCCGG | -1.2 |
| TTGTCTTGAAGAACCTCACTGC | 0.709 |
| TTATGGACATTCATGACCCGGC | -0.0543 |
| TACTTCTTTGTGAACTTGCTTC | 0.0933 |
| TAATACTTCTTTGTGAACTTGC | 0.781 |
| TTCTTTGTGAACTTGCTTCACT | 0.156 |
| TTGAAGTGAAAACCATAGGGAA | -0.486 |
| TATGTCGTCTAGGTTATCCTTA | 0.221 |
| TAGCATTTTATGGACATTCATG | -1.18 |
| TTTGTGAACTTGCTTCACTTTT | -0.819 |
| TTTCGATAAACGACACACCAGT | -0.943 |

target: IFLTD1; experiment: as above; details: shRNA

| Sequence | sensor-assay potency score (higher = more potent) |
| --- | --- |
| TTTTCCACTCTGGAACAGCTAC | -0.846 |
| TATAGTTACTCTACTAATCTGA | 0.529 |
| TTGCTTTTCTAGTAGCTGGTTG | -0.208 |
| TTGAGATATCTTTCTTAGGTTG | -0.851 |
| TAGACAGATAGTAACCAAGAGG | -1.22 |
| TAAGTTTCTTTGAATCACCAAA | -0.981 |
| TTGTCCATTCACATTTTGCTGG | -0.587 |
| TTGTTATACAATCAGGACTTGC | -1.51 |
| TAATTTGAGATATCTTTCTTAG | -0.577 |
| TTGCTCTAAACTTGTCTTGTTC | -0.614 |
| TTGAATAATACTAACCATCTGC | 0.269 |
| TCTTCTTTTTCTTAGACCCTGA | -0.319 |

target: IFNA17; experiment: as above; details: shRNA

| Sequence | sensor-assay potency score (higher = more potent) |
| --- | --- |
| TTGCTGGTAAAGTTCAGTGGAA | -0.731 |
| TTCCAGGTTATTCAGTTGCTGG | -1.21 |
| TTCTCTGTTAGATAAAGAGTGA | -0.598 |
| TATCACACATGCTTCCAGGTTA | 0.103 |
| TCTTCCATCCCAACCTCCTGTA | -0.396 |
| TCTTCTGGAACTGGTTGCCATC | -1.69 |
| TATTTTTTGCAAGTTTGTTGAA | -0.556 |
| TCTGAGGCAGATCACAGCCTAG | -1.69 |
| TAGAGAACAGATGGATTTGTAG | -0.448 |
| TGTATTTCTTCTCTGTTAGATA | -1.15 |

target: IFT52; experiment: as above; details: shRNA

| Sequence | sensor-assay potency score (higher = more potent) |
| --- | --- |
| TTCTTCAGTACACTTATTGGTA | -0.369 |
| TTCATGTTTCACATTTAGCTGC | -0.162 |
| TAATCCACAGTTTTACTCCATT | -1.37 |
| TTTCACATTTAGCTGCTCGTGA | 0.557 |
| TGAACATGTGACATGAACCAAG | -0.609 |
| TGAATCTTCCAATTACTCCGAA | 0.152 |
| TTAATATTGGTGTCAAATCTGG | -0.514 |

Source: the OligoGym collection
